Laboratory results: PubChem BioAssay (Tox21)
“And” between values parts separate entries of the source, which are not always exact repeats. Equal entries are not always repeated. Values without a mark were called inactive. Inconclusive results are not listed. Entries that show only a call come without a potency. The source made the active and inactive calls. The call rests on the fitted dose curve; in most records, active means well fitted curve in the direction sought with a large enough effect in the repeat runs; inconclusive means weak or mixed curves; inactive means no such curve, though single readings can be large; an effect the other way counts as inactive or inconclusive.

How the values were obtained:
[1] = A CellTox Green Cytotoxicity Assay to monitor cytotoxicity in HepG2 cells - 0 hour (AID 1224882); further: nearly all actives have a fitted effect of over 35% in size
Method in brief: (§1)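 Continuous culture of HepG2 cells with a membrane-impermeant DNA dye; rising fluorescence marks dead cells. Compound exposure lasted up to 40 h at 37 C, with reads every 8 h from 0 h.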

[2] = A CellTox Green Cytotoxicity Assay to monitor cytotoxicity in HepG2 cells - 32 hour (AID 1224883); further: nearly all actives have a fitted effect of over 50% in size
Method in brief: as §1

[3] = A CellTox Green Cytotoxicity Assay to monitor cytotoxicity in HEK293 cells - 8 hour (AID 1224884); further: nearly all actives have a fitted effect of over 35% in size
Method in brief: (§2)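 Each value comes from one timepoint of a single continuous run in which HEK293 cells with CellTox Green were exposed to compound for up to 40 h at 37 C, dye fluorescence rising with cell death.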

[4] = qHTS RealTime-Glo MT Cell Viability Assay in HepG2 cells - 16 hour (AID 1224885); further: nearly all actives have a fitted effect of over 50% in size
Method in brief: (§3)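 Luminescence read-out: viable HepG2 cells reduce a prosubstrate to a NanoLuc substrate, giving a signal proportional to live cell number. Reads taken at 0, 8, 16, 24, 32 and 40 h of compound exposure at 37 C.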

[5] = qHTS RealTime-Glo MT Cell Viability Assay in HEK293 cells - 24 hour (AID 1224886); further: nearly all actives have a fitted effect of over 50% in size
Method in brief: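 Nonlytic real-time viability readout: viable cells convert prosubstrate to NanoLuc substrate, giving luminescence proportional to live cell number. HEK293, 600 cells/well, compound added after 5 h, continuous culture at 37 C.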

[6] = qHTS RealTime-Glo MT Cell Viability Assay in HEK293 cells - 8 hour (AID 1224887); further: nearly all actives have a fitted effect of over 50% in size
Method in brief: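 qHTS format; HEK293 cells with NanoLuc/prosubstrate reagent, 37 C/5% CO2 for 5 h pre-dosing; compounds 23 nL in DMSO; luminescence at each time point reflects viable cells.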

[7] = A CellTox Green Cytotoxicity Assay to monitor cytotoxicity in HEK293 cells - 16 hour (AID 1224888); further: nearly all actives have a fitted effect of over 35% in size
Method in brief: as §2

[8] = qHTS RealTime-Glo MT Cell Viability Assay in HepG2 cells - 0 hour (AID 1224889); further: nearly all actives have a fitted effect of over 50% in size
Method in brief: as §3

[9] = A CellTox Green Cytotoxicity Assay to monitor cytotoxicity in HepG2 cells - 8 hour (AID 1224890); further: nearly all actives have a fitted effect of over 45% in size
Method in brief: as §1

[10] = qHTS assay to identify small molecule antagonists of the estrogen receptor alpha (ER-alpha) signaling pathway using the BG1 cell line in the presence of 0.1 nM 17-beta-estradiol - cell viability counter screen (AID 1259241); further: nearly all actives have a fitted effect of over 40% in size
Method in brief: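 The cell line endogenously expresses full-length ER-alpha and carries four EREs driving luciferase. Cells are cultured 5 days hormone-free, treated 22 hr with compounds and 0.1 nM estradiol, then viability is read by fluorescence.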
Potency means the concentration at half of the fitted maximal effect.

Compound	Potency [1]	Potency [2]	Potency [3]	Potency [4]	Potency [5]	Potency [6]	Potency [7]	Potency [8]	Potency [9]	Potency [10]
Cn1cccc1	inactive	inactive	inactive	inactive	inactive	inactive	inactive	inactive	inactive	inactive
CC(C)c1cccc(C(C)C)c1N1C(=O)c2ccc(O)cc2C1=O	inactive	24.5 µM (active)	inactive	49 µM (active)		inactive	inactive	inactive	38.9 µM (active)	inactive
CCCCCCCC(C)=O	inactive	inactive	inactive	inactive		inactive	inactive	inactive	inactive	inactive
C/C=C/c1ccc(OC)c(OC)c1	inactive	inactive	inactive	inactive	inactive	inactive	inactive	inactive	inactive	inactive
CCCCCCCCCCCC(=O)N(CC)CC	inactive	inactive	inactive	inactive		inactive	inactive	inactive	inactive	inactive
O=C1c2c(O)ccc(O)c2C(=O)c2c(NCCNCCO)ccc(NCCNCCO)c21	inactive	inactive	inactive	19 µM (active)	0.0601 µM (active)		inactive	inactive	inactive	
Cc1occc1SSc1ccoc1C	inactive	54.9 µM (active)	inactive	inactive	inactive	inactive	inactive	inactive		inactive
SCCCCCCCCS	inactive	19.5 µM (active)	inactive	inactive	inactive	inactive	inactive	inactive		inactive
C=C(c1ccc(C(=O)O)cc1)c1cc2c(cc1C)C(C)(C)CCC2(C)C	inactive	43.6 µM (active)	inactive	inactive		inactive		inactive	inactive	inactive
CCCCCCCCCCCCCOP(=O)(O)O	inactive	inactive	inactive	inactive		inactive	inactive	inactive	inactive	inactive
OCCCCl	inactive	inactive	inactive	inactive		inactive	inactive	inactive	inactive	inactive
Cc1nc(Nc2ncc(C(=O)Nc3c(C)cccc3Cl)s2)cc(N2CCN(CCO)CC2)n1	inactive	26.8 µM (active)	inactive		30.1 µM (active)		inactive	23.9 µM (active)	inactive	
Nc1ccc2cc3ccc(N)cc3nc2c1	49 µM (active) and 23.9 µM (active)	49 µM (active) and 21.3 µM (active)	49 µM (active) and 21.3 µM (active)		2.45 µM (active) and 3.01 µM (active)	24.5 µM (active)	49 µM (active) and 21.3 µM (active)	inactive	49 µM (active) and 21.3 µM (active)	
CCC(C)(C)c1cc(O)c(C(C)(C)CC)cc1O	inactive	49 µM (active)	inactive		21.9 µM (active)	21.9 µM (active)		inactive	inactive	inactive
C[C@@]12C(=O)OC(=O)[C@]1(C)C1CCC2O1	inactive	9.52 µM (active)	inactive		6.74 µM (active)		inactive	inactive	23.9 µM (active)	
COc1ccc2sc(C(=O)Nc3nnn[nH]3)c(OC(C)C)c2c1	inactive	inactive	inactive	inactive		inactive	inactive	inactive	inactive	inactive
C=CC(=O)OCCOCC(CC)(COCCOC(=O)C=C)COCCOC(=O)C=C	inactive	25.6 µM (active)	inactive		16.1 µM (active)		inactive	inactive	inactive	14.3 µM (active)
CN(C)CCCN1c2ccccc2Sc2ccc(C(F)(F)F)cc21	inactive	23.9 µM (active)	inactive		21.3 µM (active)	21.3 µM (active)	inactive			inactive
CCCCCCC(C)Nc1ccc(Nc2ccccc2)cc1 (configuration not stated)	inactive	inactive	inactive		21.9 µM (active)	19.5 µM (active)	inactive		inactive	inactive
CCOC(=O)CN	inactive	inactive	inactive	inactive		inactive	inactive	inactive	inactive	inactive
C[n+]1c2cc(N)ccc2cc2ccc(N)cc21 (tested in a mixture with another compound)	23.9 µM (active)	21.3 µM (active)	23.9 µM (active)		9.52 µM (active)		23.9 µM (active)	inactive	23.9 µM (active)	
